From PubChem BioAssay (EPA / NIEHS) come the findings set out here.

SMILES strings stand for the structures. Several values for one entry are separate records, joined by “and”; a condition that tells them apart may be missing. Equal entries are not always repeated. Activity calls are given as the source filed them. How the source made its calls: active means hit-call score of the fitted dose curve at least 0.9, where 1 is the maximum; inactive means score below 0.9.

Read-out in the first experiment: Monocyte Chemoattractant Protein-1 (MCP1), CCL2 (gene 6347)
Description: BSK_3C_MCP1: BioMAP Diversity Plus: 3C Assay for Monocyte Chemoattractant Protein-1 (MCP1) Biomarker Activity (AID 2283017). The note with it: primary human endothelial cells (HUVEC); actives raise or lower the signal. The procedure, abridged: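 Using human vascular primary endothelium, researchers measured MCP-1 by ELISA 24 h after treatment, with DMSO serving as negative control for bidirectional fitting.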
As a reminder, the AC50 is the concentration at which the activity in the assay is half-maximal. On to `COc1ccc(CCN2CCC(Nc3nc4ccccc4n3Cc3ccc(F)cc3)CC2)cc1`, for which the AC50 is 3.54 µM (active).
The same measure, in the same setting: in the case of `CCC(C)c1cc([N+](=O)[O-])cc([N+](=O)[O-])c1OC(=O)OC(C)C` (centres undefined) it was 29.5 µM (active).
As to `c1ccc2cc(Nc3ccc(Nc4ccc5ccccc5c4)cc3)ccc2c1`, the result was inactive.
In the case of `CC(C)(C)CC(C)(C)c1ccc(OCCOCC[N+](C)(C)Cc2ccccc2)cc1`, the AC50 is 5 µM (active).
In the case of `CC(C)(N=C=O)c1cccc(C(C)(C)N=C=O)c1`, the result was inactive.
Same read-out and setting: in the case of `C1=CC2C3C=CC(C3)C2C1` (centres undefined) it was “inactive”.
For `CC1(C)CCC[C@]2(C)[C@H]3CCO[C@]3(C)CC[C@@H]12`, the AC50 was 26.4 µM (active) and 34.5 µM (active).
Consider `CS(=O)(=O)c1ccc(C2=C(c3ccccc3)C(=O)OC2)cc1`, for which the outcome was inactive.

Read-out in the next experiment: Monocyte Chemoattractant Protein-1 (MCP1), CCL2 (gene 6347)
The experiment is described as follows: BSK_4H_MCP1: BioMAP Diversity Plus: 4H Assay for Monocyte Chemoattractant Protein-1 (MCP1) Biomarker Activity (AID 2283018). The note with it: primary human endothelial cells (HUVEC); actives raise or lower the signal. Summed up:
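ELISA of MCP-1 (CCL2) 24 h after chemical dosing of HUVEC in the BioMAP 4H system. Gain or loss versus DMSO fitted; parallel SRB staining (560 nm) tracked overt cytotoxicity.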
In the case of `COc1ccc(CCN2CCC(Nc3nc4ccccc4n3Cc3ccc(F)cc3)CC2)cc1`, the AC50 was 0.992 µM (active).
Consider `CCC(C)c1cc([N+](=O)[O-])cc([N+](=O)[O-])c1OC(=O)OC(C)C` (centres undefined), for which the AC50 is 5.06 µM (active).
With `c1ccc2cc(Nc3ccc(Nc4ccc5ccccc5c4)cc3)ccc2c1`, the result was inactive.
Take `CC(C)(C)CC(C)(C)c1ccc(OCCOCC[N+](C)(C)Cc2ccccc2)cc1`: the half-maximal activity concentration (AC50) was 3.9 µM (active).
For `CC(C)(N=C=O)c1cccc(C(C)(C)N=C=O)c1`, the result was inactive.
On the same count and under the same terms, in the case of `C1=CC2C3C=CC(C3)C2C1` (centres undefined) it was “inactive”; in that of `CC1(C)CCC[C@]2(C)[C@H]3CCO[C@]3(C)CC[C@@H]12`, “inactive”; in that of `CS(=O)(=O)c1ccc(C2=C(c3ccccc3)C(=O)OC2)cc1`, “inactive”.

Read-out in another experiment: Human Leukocyte Antigen - DR isotype (HLADR), HLA-DRA (gene 3122)
Description: BSK_3C_HLADR: BioMAP Diversity Plus: 3C Assay for Human Leukocyte Antigen - DR isotype (HLADR) Biomarker Activity (AID 2283019).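 On outcome: ELISA of cell-surface HLA-DR on HUVEC 24 h after dosing.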 As to conditions: primary human endothelial cells (HUVEC); actives raise or lower the signal. Summed up: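 Compound added to primary HUVEC cultures, 24 h incubation, then HLA-DR determined by ELISA; endpoint derived by bidirectional fitting relative to DMSO negative control.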
Consider `COc1ccc(CCN2CCC(Nc3nc4ccccc4n3Cc3ccc(F)cc3)CC2)cc1`, for which the AC50 is 6.77 µM (active).
On to `CCC(C)c1cc([N+](=O)[O-])cc([N+](=O)[O-])c1OC(=O)OC(C)C` (centres undefined), for which the AC50 was 9.38 µM (active).
Take `c1ccc2cc(Nc3ccc(Nc4ccc5ccccc5c4)cc3)ccc2c1`: the outcome was inactive.
For the compound `CC(C)(C)CC(C)(C)c1ccc(OCCOCC[N+](C)(C)Cc2ccccc2)cc1`, the AC50 was 5 µM (active).
For the compound `CC(C)(N=C=O)c1cccc(C(C)(C)N=C=O)c1`, the result was inactive.
Same read-out and setting: in the case of `C1=CC2C3C=CC(C3)C2C1` (centres undefined) it was “inactive”.
Take `CC1(C)CCC[C@]2(C)[C@H]3CCO[C@]3(C)CC[C@@H]12`: the concentration at half-maximal activity (AC50) was 33.8 µM (active) and 34.7 µM (active).
With `CS(=O)(=O)c1ccc(C2=C(c3ccccc3)C(=O)OC2)cc1`, the result was inactive.
